# Source: PubChem BioAssay (National Center for Advancing Translational Sciences (NCATS))
# Compounds with a hit are over-represented: about 12% of the library has one in this group of screens.
# Sfp PPTase inh – inhibitors of Bacillus subtilis Sfp phosphopantetheinyl transferase; Q9F4F7; Biochemical Sfp PPTase activity, qHTS; Potency, µM, for inactives: largest response in the series, negative = inhibition, usual class: inhibitors; 3.5% of 310,000 active; AID 1490;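 also: the enzyme is Sfp with the accession as filed and its product quenches rhodamine fluorescence; 0% = enzyme reaction without inhibitor and -100% = no enzyme wells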
#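 Buffer: 50 mM Hepes-Na pH 7.6, 10 mM MgCl2, 0.01% Nonidet P-40, 0.01% BSA. Enzyme 15 nM, pre-exposed to compound 15 min; substrates then added and fluorescence change tracked over 30 min.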
# BAZ2B block – BAZ2B (human) inhibition; Q9UIF8; AlphaScreen BAZ2B-H3K14Ac peptide displacement; Potency, µM (titrated, usually from 114 µM), without a hit: at the highest dose activity change, negative = inhibition, actives largely listed as inhibitors; 4.4% of 360,000 active; AID 504333; also: % is scaled to controls: 0 for no effect and ±100 for the full control effect; nearly all actives have a fitted effect of over 60% in size
#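 BAZ2B 50 nM plus b-H3(5-23)K14Ac 50 nM, PBS pH 7.4/0.01% Tween-20, 30 min RT; compound added (max 110 uM), 30 min RT; streptavidin donor/Ni-chelate acceptor beads 10 ug/mL final, 20 min dark; AlphaScreen read.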
# TDP1 block – TDP1 (human) enzyme inhibition | Potency, µM (series often up to 130 µM), inactives show top-dose activity change, negative = inhibition, actives largely listed as inhibitors | 0.28% of 350,000 active | recombinant TDP1, AlphaScreen DNA substrate cleavage; also: % is scaled to controls: 0 for no effect and ±100 for the full control effect; nearly all actives have a fitted effect of over 40% in size
# Target sequence (Q9NUW8 whole entry, looked up): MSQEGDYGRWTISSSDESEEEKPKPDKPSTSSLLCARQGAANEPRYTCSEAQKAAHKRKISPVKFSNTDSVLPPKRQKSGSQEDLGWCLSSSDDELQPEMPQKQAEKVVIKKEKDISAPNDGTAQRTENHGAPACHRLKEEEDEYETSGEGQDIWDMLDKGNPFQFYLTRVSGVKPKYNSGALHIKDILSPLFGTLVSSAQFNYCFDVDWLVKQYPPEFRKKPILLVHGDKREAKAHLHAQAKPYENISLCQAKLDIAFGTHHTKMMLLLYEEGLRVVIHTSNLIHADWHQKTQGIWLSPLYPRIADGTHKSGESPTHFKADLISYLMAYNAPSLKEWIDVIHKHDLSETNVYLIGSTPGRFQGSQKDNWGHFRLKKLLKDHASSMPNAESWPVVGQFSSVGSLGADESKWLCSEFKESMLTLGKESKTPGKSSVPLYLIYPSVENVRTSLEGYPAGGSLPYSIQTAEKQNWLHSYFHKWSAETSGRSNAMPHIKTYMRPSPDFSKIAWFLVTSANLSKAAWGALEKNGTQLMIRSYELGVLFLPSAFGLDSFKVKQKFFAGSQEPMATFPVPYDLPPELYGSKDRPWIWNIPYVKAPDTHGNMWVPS
#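 Signal: AlphaScreen proximity between streptavidin donor and anti-FITC acceptor beads on intact substrate. Reaction: Tdp1 1 nM, substrate 15 nM final, 5 min RT after 15 min compound preincubation.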
# JMJD2A Tudor inh – blocks the human JMJD2A Tudor domain; O75164; AlphaScreen JMJD2A-Tudor / H3K4me3 peptide binding; Potency, µM (doses to about 114 µM), for the others: at the top dose activity change, negative = inhibition, usual class: inhibitors; 4.4% of 390,000 active; also: % is scaled to controls: 0 for no effect and ±100 for the full control effect; nearly all actives have a fitted effect of over 50% in size
# HP1b binding inh – blocks HP1-beta chromodomain binding to methylated histone tails. P83916. AlphaScreen HP1-beta / biotin-H3K9me3 peptide binding. Potency, µM (top dose mostly 114 µM), without a hit: at the top dose activity change, negative = inhibition, usual class: inhibitors. 0.56% of 390,000 active; also: nearly all actives have a fitted effect of over 70% in size
#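 HP1-beta protein (50 nM final) preincubated 30 min at room temperature with biotinylated H3(1-18)K9me3 peptide (50 nM) in PBS pH 7.4, 0.01% Tween-20, then compound added for 30 min. AlphaScreen streptavidin donor/nickel chelate acceptor beads (10 ug/mL final), 30 min dark, luminescence read.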
# G9a inh – G9a (human) methyltransferase inhibition | Q96KQ7 | G9a H3K9 monomethylation, AlphaScreen, 2 h | Potency, µM (series often up to 102 µM), inactives show at the highest dose activity, negative = inhibition, most hits filed as inhibitors | 8.8% of 350,000 active | AID 504332; also: % is scaled to controls: 0 for no effect and ±100 for the full control effect; nearly all actives have a fitted effect of over 75% in size
#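 Methyltransferase reactions run at room temperature for 2 h (20 nM enzyme, 500 nM biotin-H3K9 peptide, 20 uM SAM) after a 15 min compound preincubation; product detected by AlphaScreen beads and anti-H3K9me1 antibody.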
# * hit, by the source's call; u = inconclusive; x = no result shown; [ ] = another dose, or the depositor's remark. Calls follow the shape of the dose curve; as a rule, active = well fitted curve in the direction sought with a large enough effect; inconclusive = small, poorly fitted or top-dose-only effect, or another doubt; inactive = no such curve, though single readings can be large; an effect the other way counts as inactive or inconclusive. Potency is read from the fitted curve at half-maximal effect.
SMILES,Sfp PPTase inh,BAZ2B block,TDP1 block,JMJD2A Tudor inh,HP1b binding inh,G9a inh
Cn1c(=O)c2ncn(CC(=O)NC3CCCCCC3)c2n(C)c1=O,10%,-4%,-5%,3%,14%,14µM*
O=C(Nc1ncc(S(=O)(=O)c2ccc([N+](=O)[O-])cc2)s1)c1cccnc1,5%,-29%,8%,-23%,0%,50µM*
CCN(CC)c1ccc(NC(=O)CN2CCN(c3ccccc3F)CC2)cc1,-3%,40µM*,12%,56µM*,50µM*,8.9µM*
CCC(C)(C)NC(=O)Cn1c(=O)ccc2cc(S(=O)(=O)N3CCC(C)CC3)ccc21,x,4%,-1%,-26%,21%[57 µM],12%[59 µM]
Cc1cccn2c(=O)c(/C=C(\C#N)S(=O)(=O)c3ccccc3)c(N3CCN(C)CC3)nc12,2%,-33%,4%,-25%,-1%,u
COC(=O)[C@@]1(Cc2ccc(F)cc2)[C@H]2c3cc(C(=O)N(C)C)n(Cc4ccc(S(C)(=O)=O)cc4)c3C[C@H]2CN1C(=O)c1ccccc1,5%,x,0%,x,x,x
Cc1ccc(S(=O)(=O)N2CCOCC2)cc1C(=O)Nc1cc(S(=O)(=O)N2CCCCC2)ccc1O,x,x,x,u,7%,x
CCOC(=O)CN(C(=O)COC(=O)C1(c2ccccc2)CC1)c1ccc(F)cc1,x,6%,-19%,-5%,49%,-50%
CCCCNCCCOc1ccc(C)cc1Br,-24%,56µM*,-9%,20µM*,u,50µM*
Cc1ccc(NC(=O)CN2C(=O)N/C(=C/c3ccccc3OCc3cccc(C(=O)O)c3)C2=O)cc1,89µM*,18µM*,6%[0.0935 µM],28µM*,u,45µM*
O=C(Cn1nnc(-c2ccc(F)cc2)n1)OCC(=O)c1ccccc1,79µM*,-13%,4%,-9%,38%,u
Cc1cc(C(=O)NP(=O)(N2CCOCC2)N2CCOCC2)c(C)n1-c1ccc(N(C)C)cc1,-18%,u,-1%,u,-12%,22µM*
Cc1ccc(NC(=O)CSc2nnc([C@H](C)NC(=O)OC(C)(C)C)o2)c(C)c1,2%,-18%,-3%,-3%,28%,-1%[12.7 µM]
CN(C)c1ccc(C(=O)c2ccc(N(C)C)c(N)c2)cc1N,2%,50µM*,12%,56µM*,u,79µM*
COc1ccc(-c2cc(-c3c(O)c(OC)c4occc4c3OC)[nH]n2)cc1OC,-15%,u,8%,56µM*,u,-6%[0.0925 µM]
CC(C)(C)SCCNS(=O)(=O)c1ccc(C#N)cc1,16%,0%,4%,-14%,-2%,-2%
O=C(Cc1c[nH]c2ccccc12)OCC(=O)c1ccccc1,13%,u,0%,-27%,-1%,-3%
O=C(CSc1n[nH]c(-c2cccs2)n1)NCc1cccs1,6%,4%,3%,-11%[57.1 µM],64%,61%[59 µM]
Cc1cccc(C(=O)OC(C)C(=O)N2CCN(Cc3ccccc3)CC2)c1 (stereo unspecified),x,-4%,1%,-5%,35%,-32%
O=C(NCCCN1CCCC1)C1CCN(C(=O)c2cc3sccc3n2Cc2ccc(F)cc2)CC1,-8%,u,4%,-19%,16%,50µM*
COc1ccc(NCc2ccccc2[N+](=O)[O-])cc1OC,-5%,50µM*,8%,50µM*,u,11µM*
COc1ccc(/C(=C/Nc2cccc(Br)c2)C(C)=O)cc1OC,7%,u,6%,-20%[11.4 µM],u,u
Cc1nn(-c2ccc(Cl)cc2)c(=O)c2ccccc12,2%,1%,3%,-9%,36%,7%
CCOC(=O)c1c(C)[nH]c(CCC(=O)Nc2ccc(N(CC)CC)cc2C)c1C,x,-18%,3%,u,2%[57 µM],-49%[59 µM]
O=C(c1cccc(Cl)c1)N1CCN(c2ncccn2)CC1,12%,3%,x,12%,53%,-8%
COc1cc2nc(Nc3ccc(C)c(Cl)c3)nc(N)c2cc1OC,45µM*,u,x,-35%,-22%,50µM*
